The list is not random: actives were taken first. Their share in the collection is about 4.5%.
Rpn11 block – Rpn11 (human) deubiquitinase inhibition; hit rate 0.59% among 360,000; O00487; human 26S proteasome, Ub4-pepOG fluorescence polarization; 20S core pre-blocked with epoxomicin; inhibition, % at 20 µM; AID 588493;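 active means inhibition at 20 µM, scaled to each plate's controls, above about 33%, limit read from the data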
Target sequence (O00487 whole entry, looked up): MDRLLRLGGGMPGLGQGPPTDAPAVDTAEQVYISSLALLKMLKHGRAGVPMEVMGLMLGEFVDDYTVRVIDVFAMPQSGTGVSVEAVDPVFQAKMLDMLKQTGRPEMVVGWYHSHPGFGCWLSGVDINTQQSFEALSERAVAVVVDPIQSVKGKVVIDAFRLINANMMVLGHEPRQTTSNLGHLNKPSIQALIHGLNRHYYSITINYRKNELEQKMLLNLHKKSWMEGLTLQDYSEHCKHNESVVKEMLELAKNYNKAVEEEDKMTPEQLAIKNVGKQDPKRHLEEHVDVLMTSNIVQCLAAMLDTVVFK
EBNA-1 inhibitor – blocks EBNA-1 binding to DNA; EBNA-1 DNA binding, fluorescence polarization; inhibition, % at 14.8 µM; hit rate 0.34% among 300,000; in the data active means inhibition above about 28%
TPT1 inh – blocks Candida albicans tRNA 2'-phosphotransferase; recombinant caTPT1, FP RNA substrate dephosphorylation; inhibition, % at 5 µM; hit rate 0.81% among 300,000;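 active means inhibition above the mean of all tested compounds plus 3 SD, set per screening campaign, cut at about 24% in these data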
ZTA DNA inh – ZTA (EBV) inhibition in EBNA-1 counter-screen | P03206 | ZTA-DNA binding, fluorescence polarization | inhibition, % at 11 µM | hit rate 0.15% among 320,000 | AID 2234; in the data active means inhibition above about 33%
NR3A LBD binder – NR3A (human) ligand-binding domain modulation. Tm shift relative to glycine control, % at 25 µM. AID 1259313. NR3A LBD differential scanning fluorimetry, Tm shift; 0% = protein alone, 100% = glycine-bound protein. hit rate 2.5% among 340,000;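 active means melting temperature shift of at least 10% of the positive control shift, at one fixed dose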
dFosB activator – enhances mouse delta FosB homodimer DNA binding | P13346 | purified delta FosB, TAMRA-CDK5 oligo fluorescence polarization; percent of positive-control signal above neutral wells | activation, % at 25 µM | hit rate 0.99% among 340,000 | AID 493131;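 active means mean activation above about 17%, with every replicate also reaching it, limit read from the data, passing the limit was not always enough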
Rpn11 inh conf – confirmation of human proteasome Rpn11 inhibitors | shares compounds with Rpn11 block | purified human 26S proteasome, Ub4-pepOG fluorescence polarization; proteasome pretreated with epoxomicin | inhibition, % at 20 µM | hit rate 29% among 1,900
MMP-2 inh – counter-screen for RPN11 inhibitors: inhibition of human MMP-2 | AID 602330 | inhibition, % at 20 µM | shares compounds with Rpn11 block | hit rate 4% among 1,900 | recombinant MMP-2, FRET peptide cleavage fluorescence;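 further: human MMP-2 activated beforehand with APMA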
Thrombin inh – counter-screen for RPN11 inhibitors: inhibition of bovine thrombin | inhibition, % at 20 µM | bovine thrombin cleavage of Ub4-pepOG, fluorescence polarization | AID 602333 | shares compounds with Rpn11 block | hit rate 13% among 1,900;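 active means mean inhibition at least 40% at 20 µM, or signal 3 deviations below plate average, so some actives read negative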
A number is an active result; 0 = inactive; - = no result shown; + = active, no number. Unless noted, no stated cut-off is given here; in the data, active means inhibition above about 40%; inactive means the rest.

SMILES | Rpn11 block | EBNA-1 inhibitor | TPT1 inh | ZTA DNA inh | NR3A LBD binder | dFosB activator | Rpn11 inh conf | MMP-2 inh | Thrombin inh
COC(=O)c1ccc(NC(=O)c2cn(-c3ccccc3)nc2-c2ccncc2)cc1 | 54 | 0 | 0 | 0 | 0 | 0 | 0 | 0 | 0
CCN(CC)C(=O)CCc1nc2sc3c(c2c(=O)[nH]1)CCCC3 | 0 | 0 | 0 | 0 | 0 | 0 | - | - | -
CC(C)(C)c1cc(=O)n(-c2ccccc2)[nH]1 | 0 | 0 | 0 | 0 | 0 | 0 | - | - | -
C=CCSc1nnc(NC(=O)c2cn(CC)c3nc(C)ccc3c2=O)s1 | 48 | 0 | 0 | 0 | 0 | 0 | 0 | 0 | 0
CCN1C(=O)c2cccc3c(NC(=O)c4ccc(S(=O)(=O)N5CCOCC5)cc4)ccc1c23 | 75 | 0 | 0 | 0 | 0 | 0 | 0 | 0 | 0
O=c1[nH]cnc2sc3c(c12)CCN(Cc1ccccc1)C3 | 0 | 0 | 0 | 0 | 0 | 0 | - | - | -
CCOc1ccc(NC(=O)c2ccc(OC)cc2)cc1 | 0 | 0 | 0 | 0 | 0 | 0 | - | - | -
CCc1cccc(CC)c1NC(=O)CN1CC(C)SC1=NC1CCCCC1 (stereo unspecified) | 61 | 0 | 0 | 0 | 0 | 0 | 0 | 0 | 0
CN(C)S(=O)(=O)c1cccc(C(=O)N2CCN(Cc3ccccc3)CC2)c1 | 109.2 | 0 | 0 | 0 | 0 | 0 | 0 | 0 | 0
CC1(C)CC(=O)C(N=Nc2ccc(-c3ccccc3)cc2)=C(O)C1 | 47.5 | 0 | 0 | 0 | 0 | 0 | 0 | 0 | 0
COc1ccc(N2CCN(C(=O)C3CCCN(S(=O)(=O)c4ccc(C)cc4)C3)CC2)cc1 (stereo unspecified) | 0 | 0 | 0 | 0 | 0 | 0 | - | - | -
CN(C)c1ccc(/C=C/c2cc[n+]([O-])cc2)cc1 | - | 0 | 0 | 0 | - | - | - | - | -
Brc1ccccc1C1CC(c2ccccc2)=Nc2ccccc2N1 (stereo unspecified) | 40.7 | 0 | 0 | 0 | 0 | 0 | 0 | 0 | 0
COc1cccc(OC)c1C(=O)NC(=S)Nc1ccc2c(c1)Cc1ccccc1-2 | + | 0 | 0 | 0 | 0 | 0 | 0 | 0 | 0
O=C(CN1CCN(c2ccccn2)CC1)NC1CCCC1 | 86 | 0 | 0 | 0 | 0 | 0 | 0 | 0 | 59
Cc1cc(NC(=O)CSc2nnc(-c3ccc([N+](=O)[O-])cc3)o2)no1 | 0 | 0 | 0 | 0 | 0 | 0 | - | - | -
C#CCn1c(=NC(=O)c2cccs2)sc2cccc(OC)c21 | 68 | 0 | 0 | 0 | 0 | 0 | 50 | 0 | 0
CCOc1ccccc1N(CC(=O)Nc1ccc(S(=O)(=O)N2CCOCC2)cc1)S(C)(=O)=O | 0 | 0 | 0 | 0 | 0 | 0 | - | - | -
CN(CCc1ccccc1)C(=O)c1ccc(NC(=O)Cc2ccc(NC(=O)C3CCN(S(=O)(=O)c4cccc([N+](=O)[O-])c4)CC3)cc2)cc1 | 0 | - | - | - | 0 | 0 | - | - | -
COc1ccccc1Cc1c(-c2cccc(Br)c2)nc2ccc(Cl)cn12 | 58 | - | - | - | - | - | 60 | 0 | 0
N=c1sccn1CC(=O)Nc1ccc([N+](=O)[O-])cc1Cl | 0 | 0 | 0 | 0 | 0 | 0 | - | - | -
CCOC(=O)N1CCC(N2CCCC(C(=O)c3cccc(OC(C)C)c3)C2)CC1 (stereo unspecified) | 0 | 0 | 0 | 0 | 0 | 0 | - | - | -
CCCOc1ccc(-c2nnn(CC(=O)c3c[nH]c4ccccc34)n2)cc1 | 50 | 0 | 0 | 0 | 0 | 0 | 0 | 0 | 0
COC(=O)C1=C(N)OC2=C(C(=O)CC(C)(C)C2)C1c1cc2c(cc1Cl)OCO2 (stereo unspecified) | 0 | 0 | 0 | 0 | 0 | 0 | - | - | -
CCNc1nc(Cl)nc(NCc2ccccc2)n1 | 68 | 0 | 0 | 0 | 0 | 0 | 0 | 0 | 0
COc1ccc(-c2ccc(C#N)c(SCC(=O)Nc3sc4c(c3C#N)CCC4)n2)cc1OC | 83 | 0 | 0 | 0 | 0 | 0 | 0 | 0 | 0
Cc1ccc(Cn2ncc3c(N4CCN(c5ccc(C)cc5)CC4)ncnc32)cc1 | 102 | 0 | 0 | 0 | 0 | 0 | 0 | 0 | 0
Cc1cc2ncn(/N=C/c3ccc([N+](=O)[O-])s3)c2cc1C | 41 | 0 | 0 | 0 | 27 | 0 | 0 | 0 | 0
O=C1NC(=S)SC1=Cc1cc(Br)ccc1O | 48 | - | - | - | 31 | 0 | 0 | 0 | 0

High-throughput results: PubChem BioAssay, several laboratories
